In PubChem BioAssay AID588335 (The Scripps Research Institute Molecular Screening Center, 2011):
Among all 360,000 compounds or so, about 4,500 (1.2%) were called active. This is one part of a sample in which actives are shown more often than they occur. No stated cut-off is given here; in the data, active means inhibition above about 30%; inactive means the rest.

Assay: inhibition of GDH and TPI enzymes – biochemical, absorbance, full deck, artefact control for M. tuberculosis FBA inhibitor project, primary screen (AID 588335);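 further: 0% = DMSO wells and 100% = wells lacking the enzyme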
Settings: GDH-TPI coupled enzyme counterscreen, NADH absorbance; at 4.8 µM; stronger effect = higher value

| Compound | inhibition |
| --- | --- |
| CCC(C)Sc1nc2c(cnn2-c2ccc(F)cc2)c(=O)[nH]1 (configuration not stated) | 8.15% (inactive) |
| Cc1ccnc(NC(=O)c2ccc(Cl)c([N+](=O)[O-])c2)c1 | 8.28% (inactive) |
| Cc1cc(/C=N/NC(=O)CC2(C)OCCO2)c(C)n1-c1ccc(Cl)c(Cl)c1 | 0.72% (inactive) |
| COc1cccc(Nc2ncccc2C(=O)O)c1 | 11.1% (inactive) |
| CN(CCc1ccccc1)C(=O)c1cccc(NC(=O)Cc2cccc(NC(=O)C3CCCN(C(=O)C4CCC4)C3)c2)c1 (configuration not stated) | 4.55% (inactive) |
| Cc1ccc(C(=O)Nc2nnc(-c3ccncc3)s2)o1 | 36.5% (active) |
| CC(C)NS(=O)(=O)c1ccc(NC(=O)c2cccnc2)cc1 | -0.48% (inactive) |
| CCn1cc(/C=C(\NC(=O)c2ccc(C)cc2)C(=O)NCCN2CCOCC2)c2ccccc21 | 40.6% (active) |
| CCOC(=O)c1ccc(S(=O)(=O)N(CCO)Cc2cc3cc(OC)c(OC)cc3[nH]c2=O)cc1 | 20.5% (inactive) |
| O=C(Nc1sc2c(c1-c1nc3ccccc3[nH]1)CCCC2)C1CC1 | 12.9% (inactive) |
| COc1cccc(NC(=O)CCc2nnc3ccc(N4CCC(C)CC4)nn23)c1 | 3.45% (inactive) |
| Cc1ccc(Cl)cc1NC(=S)N(CCN(C)C)Cc1cccs1 | -1.86% (inactive) |
| CCc1ccc(-n2c(SCc3cc(=O)n4cc(Br)ccc4n3)nc3[nH]ncc3c2=O)cc1 | 24% (inactive) |
| CC1=NNC(=O)C1CCC(=O)N/N=C\c1cccc(Cl)c1 (configuration not stated) | -3.82% (inactive) |
| CC1(C)CC(=O)C=C(NCc2ccncc2)C1 | 0.7% (inactive) |
| NS(=O)(=O)c1ccc(NC(=O)COC(=O)c2cc3ccccc3oc2=O)cc1 | 32.9% (active) |
| O=c1c(Cl)c(NCc2ccc(F)cc2Cl)cnn1C12CC3CC(CC(C3)C1)C2 | -9.45% (inactive) |
| COc1ccc(-c2ccc(Nc3ccc(S(=O)(=O)N4CCCC4)cc3)nn2)cc1OC | 50.4% (active) |
| Cc1cc(/C=N/n2cnnc2)c(C)n1-c1ccc2ncccc2c1 | 15% (inactive) |
| CC(C)[C@H](NC(=O)c1ccccc1F)C(=O)Nc1cccc(S(=O)(=O)N2CCOCC2)c1 | -3.11% (inactive) |
| Cc1nnc(NC(=O)CCC(=O)N2CCC(C)CC2)s1 | -8.68% (inactive) |
| O=c1cc(N2CCCCC2)c(-c2ccccc2)nn1Cc1cccc(F)c1 | 10.7% (inactive) |
| CC(=NNC(=O)c1ccncc1)c1ccc(Cl)c(Cl)c1 | 0.88% (inactive) |

| Compound | inhibition |
| --- | --- |
| O=C(NCCCN1CCCCCC1)c1ccc(N2CCCC2=O)cc1 | 3.81% (inactive) |
| CN1C(c2ccc(F)cc2)=CS/C1=C(/C#N)c1nnc2n1-c1ccccc1SC2 | 18.8% (inactive) |
| C=C1C2C[C@H](O)C(C)(C)[C@@]2(O)[C@H](O)C[C@]23C[C@@](C)(O)[C@H](CC[C@H]12)[C@H]3O (some centres not stated) | 5.18% (inactive) |
| CN(Cc1ccccc1)C(=O)C(=O)c1cn(CC(=O)N2CCCC2)c2ccccc12 | 13.8% (inactive) |
| CCc1nnc(NS(=O)(=O)c2ccc(NC(=S)NC(=O)/C=C/c3cccs3)cc2)s1 | 32.2% (active) |
| CC(C)(C)OC(=O)N/N=C/c1ccc(C(=O)O)cc1 | -4.41% (inactive) |
| CCOC(=O)/C=c1\s/c(=C\c2ccccc2OC)c(=O)n1CC(=O)N1CCOCC1 | 33.3% (active) |
| CC1(c2ccccc2)NC(=O)N(CC(=O)N2CC(=O)Nc3ccccc32)C1=O (configuration not stated) | -7.8% (inactive) |
| Cc1ccc(OCC(=O)NCCCNC(=O)c2cccnc2)cc1C | -5.28% (inactive) |
| CCCn1nc(NS(=O)(=O)c2ccc(F)cc2)c2cc3ccccc3nc21 | 6.9% (inactive) |
| COc1cc(-c2n[nH]c(=S)n2Cc2ccccc2)cc(OC)c1OC | 3.29% (inactive) |
| COc1cc2nc(CN(C)Cc3ccc(F)cc3)[nH]c(=O)c2cc1OC | -3.88% (inactive) |
| Cc1ccc(NC(=O)c2cnc(SCC(=O)NCC3CCCO3)n(C)c2=O)cc1 (configuration not stated) | 33.3% (active) |
| O=C(NCCN1C(=O)S/C(=C\c2cccnc2)C1=O)c1cccc(OC(F)F)c1 | 8.86% (inactive) |
| COc1ccc2c(c1)CCc1cn3ncc(C#N)c3nc1-2 | 2.17% (inactive) |
| COc1cc(/C=N/NC(=O)Nc2ccccc2)ccc1OCCOc1ccccc1C | 18.8% (inactive) |
| Cc1cc(NCc2ccco2)n2c(nc3ccccc32)c1C#N | 8.76% (inactive) |
| Cc1ccc(Cc2nnc(SCC(=O)Nc3ccc(C)cc3C)[nH]c2=O)cc1 | 4.83% (inactive) |
| COCc1ccc(C(=O)N2CCc3c([nH]c4ccccc34)C2c2ccccn2)s1 (configuration not stated) | -1.89% (inactive) |
| O=C(O)CCn1cc(/C=C/C(=O)c2ccc(Cl)cc2)c(-c2cccc(Br)c2)n1 | 43.8% (active) |
| CC(C)(C)C1CCC(OC(=O)CCC(=O)Nc2ccccc2)CC1 (configuration not stated) | -9.56% (inactive) |
| Cc1c(S(=O)(=O)N2CC(C)CC(C)C2)c(=O)n(C)c(=O)n1C (configuration not stated) | -4.2% (inactive) |
| COc1ccc(OC)c(/C=N/NC(=O)CSc2nnc(C)n2-c2ccccc2)c1 | 30.2% (inactive) |

| Compound | inhibition |
| --- | --- |
| COc1cc(NC(=O)CCNC(=O)Cn2ccc3ccccc3c2=O)cc(OC)c1OC | -1.5% (inactive) |
| CCOC(=O)c1c(C2CC2)csc1NC(=O)CSCc1c(C)noc1C | 1.16% (inactive) |
| CC(C)c1ccccc1OCC(O)CN(CC(O)COc1cccc2ccccc12)C(C)C (configuration not stated) | 6.49% (inactive) |
| O=C(Cn1cc(/C=N/NC(=O)c2cccc(C(F)(F)F)c2)c2ccccc21)Nc1ccc(F)cc1 | 9.15% (inactive) |
| Cn1c(Cn2nnc3ccccc32)nnc1SCC(=O)c1ccccc1F | -1.22% (inactive) |
| COc1ccc(CN2CCCCC2C)cc1OC (configuration not stated) | 7.17% (inactive) |
| COC(=O)c1sc2[nH]c(=S)n(N)c(=O)c2c1C | 31.6% (active) |
| Cc1ccc(-c2nnc(-n3nnc4ccccc43)c3ccccc23)cc1 | 6.42% (inactive) |
| CN(C)c1ccc(C=NCCc2ccc(S(N)(=O)=O)cc2)cc1 | 54.4% (active) |
| O=C(N/N=C/C=C/c1ccccc1)C1CC1(c1ccccc1)c1ccccc1 (configuration not stated) | 21.3% (inactive) |
| Cn1c2ccccc2c2cc(/C=C(\NC(=O)c3ccccc3)C(=O)NCC(=O)O)ccc21 | 35.1% (active) |
| CC(/C=N/NC(=O)c1cc(-c2ccc3ccccc3c2)n[nH]1)=C\c1ccco1 | 17% (inactive) |
| Cc1ccc(-c2nn(C(C)(C)C)c3ncnc(N)c23)cc1 | 11.5% (inactive) |
| COc1ccc(NC(=O)NCCN2CCN(c3ccc(C)cc3)CC2)c(Cl)c1 | 32.2% (active) |
| C/C(=N\NC(=O)c1cccc(N2CCCC2=O)c1)c1ccc(N)cc1 | 5.43% (inactive) |
| COc1cccc(/C=C/c2ccc3ccccc3n2)c1OC(C)=O | 22.8% (inactive) |
| Cc1nc2ccc(C(=O)N/N=C/c3ccc(O)cc3)cc2[nH]1 | 36.4% (active) |
| CCNC(=S)N(CCN(CC)CC)Cc1cc2cc3c(cc2[nH]c1=O)OCO3 | 40.6% (active) |
| CC(OC(=O)Cc1ccc(F)cc1)C(=O)N1CCc2ccccc21 (configuration not stated) | 3.45% (inactive) |
| COC(=O)N/N=C/c1c[n+]([O-])c2ccccc2[n+]1[O-] | 32.6% (active) |
| NC1=NC(=O)S/C1=C\c1ccc(O)cc1 | 15.8% (inactive) |
| CC(NC(=O)c1ccc(Cl)cc1)C(=O)N1CCCCC1 (configuration not stated) | 8.65% (inactive) |
| O=C(NN=Cc1ccc(N2CCOCC2)cc1)c1cc2ccccc2cc1O | 50.6% (active) |

| Compound | inhibition |
| --- | --- |
| CSCC[C@H](NC(=O)NCc1cccs1)C(=O)O | -3.14% (inactive) |
| Cc1cccc(NS(=O)(=O)c2ccc(-c3cnc(C4CC4)o3)cc2)c1 | -5.68% (inactive) |
| C=CCn1c(Cn2nnc3ccccc32)nnc1SCC(=O)N/N=C/c1cc(Br)cc(OC)c1O | 33.8% (active) |
| Cc1c(C(=O)NC2CCCCC2)oc2ccccc12 | 5.98% (inactive) |
| CCc1ccc(Nc2ncc3c(n2)CC(c2ccco2)CC3=O)cc1 (configuration not stated) | 37.7% (active) |
| O=C(O)CCn1c(SCc2cc(=O)n3ccccc3n2)nc2ccsc2c1=O | 7.77% (inactive) |
| COCCN1C(=O)C(=O)/C(=C(/O)c2ccc(S(=O)(=O)N3CCOCC3)cc2)C1c1ccc(O)c(OC)c1 (configuration not stated) | 5.9% (inactive) |
| COc1ccc(N2CCN(CCNC(=O)c3nnc(Cc4c(F)cccc4Cl)o3)CC2)cc1 | 5.33% (inactive) |
| COC(=O)Cc1cnc(NC(=O)CSc2nc(C(C)C)cc(=O)[nH]2)s1 | -1.15% (inactive) |
| CN(C)c1ccc(-c2nnc(-c3cccnc3)o2)cc1 | 30% (inactive) |
| Cc1ccc(S(=O)(=O)N2CCOCC2)cc1C(=O)NC(=S)N(Cc1ccccc1)C(C)C | -2.59% (inactive) |
| O=C1CN(C(=O)CN2C(=O)NC3(CCCCC3)C2=O)c2ccccc2N1 | 7.32% (inactive) |
| CCCCN(C(=O)C(CCSC)N1C(=O)c2ccccc2C1=O)c1c(N)n(CCC)c(=O)[nH]c1=O (configuration not stated) | 6.94% (inactive) |
| COC(=O)c1ccc(Nc2ncnc3sccc23)cc1 | 8.09% (inactive) |
| Cc1cc(=O)[nH]c(N/N=C/c2c(C)nn(-c3ccccc3Cl)c2Cl)n1 | 3.41% (inactive) |
| COc1cc(OC)c(OC)cc1CN1CCN(C(=O)c2cccc3ccccc23)CC1 | 0% (inactive) |
| COc1cc(OC)c(C(=O)NNC(=O)c2ccc(NS(=O)(=O)c3cccs3)cc2)cc1OC | 12.8% (inactive) |
| C[C@H](NC(=O)C1CCN(S(=O)(=O)c2ccccc2)CC1)C(=O)NCc1ccccc1 | -5.08% (inactive) |
| CN(C)CCn1c(=S)[nH]c2ccc(Cl)cc2c1=O | 32.9% (active) |
| CSc1ccc(/C=N/NC(=O)c2cccc(Cl)c2)cc1 | 31.8% (active) |
| CCOC(=O)c1sc(N(Cc2ccccc2)C(=O)CN2C(=O)CN(C)C2=O)nc1C | -10.6% (inactive) |
| CC(=O)c1ccc(N2CCN(C(=O)CCNC(=O)Cn3ccc4ccccc4c3=O)CC2)cc1 | 34.2% (active) |
| COc1cccc(N2CCN(c3ccc4nnc(CCC(=O)N5CCN(C)CC5)n4n3)CC2)c1 | -6.09% (inactive) |
